Hits are enriched below; roughly 9.8% of the tested compounds scored in any of these assays.
HTT cytoprotect – cytoprotection in Huntington HTT-Q103 PC12 cell model. PC12 HTT-Q103 induced, cytoprotection, ATP luminescence, 40 h. Potency, µM (top dose mostly 56.4 µM), most hits filed as activators. 230,000 compounds, 0.14% hits; also: nearly all actives have a fitted effect of over 45% in size
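Cells were plated at 1500 per well in phenol red-free DMEM with 5% equine and 5% calf serum. Tebufenozide (100 nM final) and compounds were added, then ATPlite reagent, and luminescence was read.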
CBFb RUNX1 block – CBF-beta/RUNX1 interaction disruption. AlphaScreen CBFb-His/RUNX1-biotin binding, biochemical. 230,000 tested, under 10 active. Potency, µM (top dose mostly 59.8 µM), actives largely listed as inhibitors. AID 1477
Target sequence (Q01196 whole entry, looked up): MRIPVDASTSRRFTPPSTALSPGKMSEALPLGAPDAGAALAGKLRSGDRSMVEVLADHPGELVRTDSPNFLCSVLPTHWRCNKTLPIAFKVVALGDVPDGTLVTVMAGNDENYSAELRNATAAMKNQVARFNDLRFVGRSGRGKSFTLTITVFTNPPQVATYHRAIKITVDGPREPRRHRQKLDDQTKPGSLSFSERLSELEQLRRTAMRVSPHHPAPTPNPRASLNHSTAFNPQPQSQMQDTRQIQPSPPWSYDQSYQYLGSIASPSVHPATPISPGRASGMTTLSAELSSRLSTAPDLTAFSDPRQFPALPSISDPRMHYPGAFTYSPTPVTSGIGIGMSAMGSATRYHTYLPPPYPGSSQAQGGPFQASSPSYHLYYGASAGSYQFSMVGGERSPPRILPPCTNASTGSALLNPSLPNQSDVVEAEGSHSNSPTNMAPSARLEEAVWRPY
Target sequence (Q13951 whole entry, looked up): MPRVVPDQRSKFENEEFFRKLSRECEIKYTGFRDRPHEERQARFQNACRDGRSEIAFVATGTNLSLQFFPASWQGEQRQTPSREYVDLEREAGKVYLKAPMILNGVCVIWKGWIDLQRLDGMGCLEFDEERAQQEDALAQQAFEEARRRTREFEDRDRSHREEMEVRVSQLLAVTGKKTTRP
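Room-temperature protein-protein interaction test with 30 nM each of His-tagged CBF-beta and biotinylated RUNX1, 15 min with compound, then 90 min with nickel plus streptavidin beads. Signal read in AlphaScreen mode.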
HPGD block – blocks human HPGD enzyme activity | Potency, µM, usual class: inhibitors | 150,000 compounds, 4.3% hits | P15428 | purified HPGD, NADH fluorescence kinetic, PGE2 substrate | AID 894; active = well fitted inhibition curve with a large enough effect, not every such curve was filed as active; inconclusive = small, poorly fitted or top-dose-only effect, or another doubt; inactive = no such curve, though single readings can be large or run the other way
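20 nM HPGD preincubated 15 min at room temperature with compound in 50 mM Tris-HCl pH 8, 0.01% Tween 20. Started with 1 mM NAD+ and 30 uM prostaglandin E2; NADH fluorescence (360/450 nm) read 5 times over 30-s intervals, last minus first.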
HTT aggregate – reduces HttQ103-GFP aggregates in PC12 cells. Potency, µM (top dose mostly 46.1 µM), usual class: inhibitors. 220,000 compounds, 1.1% hits. PC12 HttQ103-GFP aggregates, Acumen cytometry, 40 h. AID 1688; also: nearly all actives have a fitted effect of over 60% in size
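Multiplexed with ATP-based cell death, this channel scores GFP aggregates in PC12 cells expressing inducible HTTex1-Q103-GFP. Induction used 100 nM tebufenozide; compounds were tested in concentration series.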
ALDH1A1 block – inhibitors of human aldehyde dehydrogenase 1A1. P00352. Purified ALDH1A1, NADH fluorescence, propionaldehyde substrate. Potency, µM (highest dose often 75.3 µM), most hits filed as inhibitors. 220,000 compounds, 7.3% hits; active = well fitted inhibition curve with a large enough effect, not every such curve was filed as active; inconclusive = small, poorly fitted or top-dose-only effect, or another doubt; inactive = no such curve, though single readings can be large or run the other way
JMJD2E inh – inhibitors of human JMJD2E histone demethylase; B2RXH2; JMJD2E catalytic domain, FDH-coupled NADH fluorescence (FDH is formaldehyde dehydrogenase); Potency, µM (series often up to 57.1 µM), hits mostly inhibitors; 230,000 compounds, 1.6% hits; AID 2147; active = well fitted inhibition curve with a large enough effect, not every such curve was filed as active; inconclusive = small, poorly fitted or top-dose-only effect, or another doubt; inactive = no such curve, though single readings can be large or run the other way; also: nearly all actives have a fitted effect of over 50% in size
Numbers stand for hits; 0 = inactive; ? = inconclusive; - = no result shown; [ ] = dose if it differs, or a comment. Unless noted, calls follow the shape of the dose curve; as a rule, active = well fitted curve in the direction sought with a large enough effect; inconclusive = small, poorly fitted or top-dose-only effect, or another doubt; inactive = no such curve, though single readings can be large; an effect the other way counts as inactive or inconclusive.

SMILES	HTT cytoprotect	CBFb RUNX1 block	HPGD block	HTT aggregate	ALDH1A1 block	JMJD2E inh
O=C(NC(=Nc1nc2ccccc2o1)NC(=O)c1ccccc1)c1ccccc1	-	0	0	0	0	0
COc1cc(OC)cc(C(=O)NC(=S)Nc2ccc(N3CCCC3)cc2)c1	0[10 µM]	?	0	0	11.2µM	0
O=C(CCCN1C(=O)/C(=C/c2ccco2)SC1=S)Nc1cccc(C(=O)O)c1	0[10 µM]	-	-	0[9.22 µM]	-	?
O=C(Nc1cccc(F)c1)c1ccccc1	0	0	31.6µM	0	0	0
CCOC(=O)C[N+](C)(C)CCOC1CC2CCC1(C)C2(C)C (stereo not drawn)	-	0	-	-	0	18µM
CC(=O)Nc1ccc(C2=NN(CC#N)C(=O)SC2)cc1	0	0	0	0	0	0
CS(=O)(=O)N1CCN(c2ccc([N+](=O)[O-])c(SCc3ccco3)c2)CC1	0	0	-	0	?	0
COC(CNC(=O)c1cc(C(=O)c2c(-c3c(Cl)cccc3Cl)noc2C)c[nH]1)OC	0	0	0	0	10µM	0
O=C(NC1CCCCC1)C1CCCN(c2nnnn2-c2ccccc2)C1 (stereo not drawn)	0	0	0	0	10µM	0
CCN(CC)S(=O)(=O)c1ccc2c(c1)nc(SCn1nnc3ccccc3c1=O)n2CC	0	0	0	0	10µM	0
Cc1occc1-c1nnc(SCCCC(=O)c2ccc(F)cc2)n1C	0[0.074 µM]	0	0	0	?	0
O=C(c1ccc2c(c1)OCCCO2)N1CCCCC1	0[10 µM]	0	-	0[9.22 µM]	-	0
COc1ccc(N=CC2=C(O)CC(c3ccccc3)CC2=O)c(OC)c1 (stereo not drawn)	-	0	0	0	14µM	?
c1ccc(Cn2c(NCc3ccccn3)nc3ccccc32)cc1	-	0	-	0	0	0
Cc1ccccc1C(=O)Nc1cccc(NC(=S)NC(=O)c2cccs2)c1	0	0	0	0	?	0
COc1ccc(-n2c(Cc3cccn3C)nnc2SCC(=O)Nc2ccccc2)cc1	0[10 µM]	0	0	0	14µM	0
COc1ccc(NS(=O)(=O)c2cccc(C(=O)O)c2)cc1	0	0	0	0	0	0
COc1ccc(OC)c(N2C(N)=NC(N)=NC23CCCC3)c1	0	0	-	0	22.4µM	0
CCOC(=O)C1=C(C)NC(=S)NC1c1ccco1 (stereo not drawn)	0[10 µM]	0	-	0[9.22 µM]	-	0
CC1CC2(CC(C)(C(=O)CSc3n[nH]c(-c4ccccc4Cl)n3)OC2=O)C(=O)O1 (stereo not drawn)	0	0	?	0	17.8µM	0
S=C(Nc1ccccc1)N1CCCN1c1ccccc1	0[10 µM]	0	-	0[9.22 µM]	-	0
CCCCC(=O)N/N=C/c1ccc(N2CCOCC2)c([N+](=O)[O-])c1	-	0	0	0	11µM	0
CC(C)Oc1cccc(C(=O)C2CCCN(Cc3cnn(C(C)C)c3)C2)c1 (stereo not drawn)	0[10 µM]	0	-	0[9.22 µM]	10µM	0
OCc1cccc(Cl)c1Cl	-	0	-	-	-	-
CC(=O)Nc1ccc(S(=O)(=O)Nc2ccc(S(=O)(=O)N3CCCC3)cc2)cc1	0[10 µM]	0	0	0	2.8µM	0
SMILES	HTT cytoprotect	CBFb RUNX1 block	HPGD block	HTT aggregate	ALDH1A1 block	JMJD2E inh
CC(=O)Nc1ccc(C)cc1	0	0	0	-	0	-
Cc1[nH]n(-c2ccccc2)c(=O)c1S(=O)(=O)c1ccccc1	0	0	0	0	?	0
COc1cccc(C2=CC(c3cc(OC)ccc3OC)n3nnnc3N2)c1 (stereo not drawn)	0	0	0	0	25.1µM	0
Cc1nc(N2CCOCC2)nc(N2CCCCC2)c1[N+](=O)[O-]	0[0.074 µM]	0	0	0	16µM	0
CC1(C)OC(=O)C(=CNc2ccccc2F)C(=O)O1	0	0	0	0	?	0
CC(C)NC(=O)c1ccc(C2SCC(=O)N2Cc2ccccc2)cc1 (stereo not drawn)	0[10 µM]	0	3.2µM	0	0	0
CCCCNC(=S)Nc1cc([N+](=O)[O-])ccc1C	0[10 µM]	0	14.1µM	0	0	0
COC(=O)C(=O)/C=C(\O)c1c(C)cc(C)cc1C	0[10 µM]	0	-	0[9.22 µM]	-	0
O=C(COC(=O)c1ccc([N+](=O)[O-])s1)NC(=O)NCc1ccccc1	0	0	-	0	7.1µM	0
Cn1nc(C(F)(F)F)c(C#N)c1N1CCN(c2ccc(F)cc2)CC1	0	0	0	11.2µM	0	0
O=C(COc1ccc([N+](=O)[O-])cc1)NC(C(=O)O)C(O)c1cccc([N+](=O)[O-])c1 (stereo not drawn)	0[10 µM]	0	-	0[9.22 µM]	?	0
Cc1noc(/C=C/N(C)C)c1S(=O)(=O)N1CCCC(C(=O)NC(C)c2ccccc2)C1 (stereo not drawn)	0	0	32µM	0	7.5µM	0
CC(C)c1ccc(N(C(=O)c2cc3ccccc3oc2=O)C2C=CS(=O)(=O)C2)cc1 (stereo not drawn)	0[10 µM]	0	0	0	25µM	?
CC(=O)Nc1ccc2c(c1)C(=O)c1ccccc1C2=O	0	0	0	0	3.5µM	0
COc1ccc(NC(=O)Cc2ccc(C)c(C)c2)cc1Cl	0	0	-	0	?	0
CC1(C)CC(=O)C/C(=N/NC(=O)COc2ccc(Cl)cc2Cl)C1	0[10 µM]	0	-	0[9.22 µM]	-	0
O=C(CCNc1ccc(Cl)c(C(F)(F)F)c1)c1ccco1	0	0	0	0	8.9µM	0
CCOc1cc(/C=C(\C#N)C(=O)NCC2CCCO2)ccc1O (stereo not drawn)	0[10 µM]	0	?	0	28µM	0
C(#CC1C=CC2OC(c3ccccc3)OCC2O1)c1ccccc1 (stereo not drawn)	0[10 µM]	0[13.1 µM]	-	-	0[13.5 µM]	-
O=c1oc2ccccc2c2oc3cc(O)c(O)cc3c12	0	0	?	0[9.22 µM]	0	28µM
C[C@H]1Cc2c(-c3ccccc3)nc3c(c2CO1)CN(S(=O)(=O)c1ccc2c(c1)OCCN2C)CC3	0[10 µM]	0[13.1 µM]	0	-	0[13.5 µM]	0[11.4 µM]
CCN(CC)c1ccc(C(=O)OCC(=O)Nc2cccc(S(=O)(=O)NC3=NCCCCC3)c2)cc1	0[10 µM]	0	28µM	0	?	?
NC(CSCSCC(N)C(=O)O)C(=O)O (stereo not drawn)	-	-	0	-	0	0
Cc1ccc(C(=O)NN2C(=O)C3C4C=CC(C4)[C@@H]3C2=O)cc1 (stereo partly drawn)	0[10 µM]	0	-	0[9.22 µM]	-	0
CCCc1[nH]nc2c1C(c1ccc(OC)cc1OC)C(C#N)=C(N)O2 (stereo not drawn)	0[10 µM]	0	0	?	?	0
COc1cc(NCC[C@@H]2CCCCN2)c2ncccc2c1	0[10 µM]	-	0	-	0[13.5 µM]	-
